Assay [1] in a line: qHTS assay to identify small molecule agonists of H2AX (AID 1224845; active means well fitted activation curve with a large enough effect in the signal ratio in the repeat runs, not every such curve was filed as active; the % refers to the signal ratio; further: potency means the concentration at half of the fitted maximal effect). Summed up:
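Wild-type CHO-K1 cells, plated overnight, exposed 3hr at 37C to 15 concentrations (0.76% DMSO final). Lysed, then HTRF anti-pH2AX (S139) cryptate and anti-H2AX-d2 antibodies, 24 hr room temperature; 665/620 nm emission read.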
A general note: Quantitative high-throughput screening tests each substance at several concentrations.

Assay [2] is described as follows: qHTS assay to identify small molecule agonists of H2AX - cell viability counter screen (AID 1224847; calls by dose curve; further: nearly all actives have a fitted effect of over 30% in size; further: potency means the concentration at half of the fitted maximal effect). Summed up:
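Cells plated first: CHO-K1, 1000 per well in 10% FBS medium, incubated overnight at 37C. Then 15-point compound titration added (final DMSO 0.76%) for 3 hr. Finally CellTiter-Glo added and luminescence read.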

The nature of assay [3]: qHTS RealTime-Glo MT Cell Viability Assay in HepG2 cells - 24 hour (AID 1224867). Further: nearly all actives have a fitted effect of over 50% in size. Further: potency means the concentration at half of the fitted maximal effect. Summed up:
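HepG2 cells were seeded at 600 cells/well together with NanoLuc luciferase and a cell-permeant prosubstrate, preincubated 5 h at 37 C/5% CO2, then pin-dosed with compounds in DMSO. Nonlytic luminescence from viable cells was read at each time point.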

Assay [4] in a line: qHTS RealTime-Glo MT Cell Viability Assay in HEK293 cells - 32 hour (AID 1224868). Further: nearly all actives have a fitted effect of over 50% in size. Further: potency means the concentration at half of the fitted maximal effect. Summed up: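 HEK293 cells were seeded at 600 cells/well together with NanoLuc luciferase and cell-permeant prosubstrate, preincubated 5 h at 37 C/5% CO2, then given compound in DMSO by pintool. Luminescence from viable-cell prosubstrate reduction was read repeatedly over 40 h.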
The nature of assay [5]: A CellTox Green Cytotoxicity Assay to monitor cytotoxicity in HEK293 cells - 0 hour (AID 1224869). Further: nearly all actives have a fitted effect of over 50% in size. Further: potency means the concentration at half of the fitted maximal effect. Summed up: (§1)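 Fluorescence intensity, read at 0, 8, 16, 24, 32 and 40 h of compound treatment, reflected dye binding to DNA of dead HEK293 cells; compounds (23 nL, DMSO) were added 5 h after plating cells with reagent.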
The nature of assay [6]: qHTS RealTime-Glo MT Cell Viability Assay in HepG2 cells - 40 hour (AID 1224870). Further: nearly all actives have a fitted effect of over 50% in size. Further: potency means the concentration at half of the fitted maximal effect. The essentials:
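HepG2 cells (600/well) mixed with RealTime-Glo MT reagent, settled 5 h at 37 C/5% CO2 before compound addition. Nonlytic NanoLuc luminescence from viable-cell prosubstrate reduction read repeatedly during 40 h treatment at 37 C.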

A short description of assay [7]: A CellTox Green Cytotoxicity Assay to monitor cytotoxicity in HEK293 cells - 40 hour (AID 1224871). Further: nearly all actives have a fitted effect of over 45% in size. Further: potency means the concentration at half of the fitted maximal effect. Summed up:
as §1

A short description of assay [8]: qHTS assay to identify small molecule antagonists of the estrogen related receptor (ERR) signaling pathway from Tox21 library (AID 1224848). Further: nearly all actives have a fitted effect of over 50% in size. Further: potency means the concentration at half of the fitted maximal effect. The essentials:
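ERR reporter cell line (from NTP) seeded 2,000 cells/well, rested 6 h at 37 C/5% CO2, then pin-dosed with compounds in DMSO. After 18 h at 37 C, ONE-Glo added; luminescence read after 30 min at room temperature.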

Assay [9] in a line: qHTS assay to identify small molecule agonists of the estrogen related receptor (ERR) signaling pathway from Tox21 library (AID 1224849; calls by dose curve; further: nearly all actives have a fitted effect of over 15% in size). The note with it: ERR reporter cell line, ONE-Glo luciferase, 18 h. The essentials:
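Screening used an NTP-provided ERR luciferase cell line. Compounds in DMSO were added 6 h after seeding and left 18 h at 37 C before a 30 min ONE-Glo step and luminescence reading.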

Assay [10] in a line: qHTS assay to identify small molecule agonists of the hypoxia (HIF-1) signaling pathway (AID 1224846; active means well fitted activation curve with a large enough effect in the signal ratio in the repeat runs, not every such curve was filed as active; the % refers to the signal ratio). Summed up: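 A low-serum medium (0.5% dialyzed FBS) holding 2,000 HRE-bla ME-180 cells per well is preincubated for 5 hrs, dosed with compounds by pintool, and kept a further 17 hrs at 37C, 5% CO2 before CCF4-AM FRET detection of beta-lactamase.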
[11] abbreviates: at 92.4 µM (top of the series) unless noted.

Several values for one entry are separate records, joined by “and”; a condition that tells them apart may be missing. Identical values can stand only once. Unmarked numbers belong to inactive results. Results filed as inconclusive are left out. Activity calls are given as the source filed them. Unless noted, the call rests on the fitted dose curve; in most records, active means well fitted curve in the direction sought with a large enough effect in the repeat runs; inconclusive means weak or mixed curves; inactive means no such curve, though single readings can be large; an effect the other way counts as inactive or inconclusive.
On the % scale 0 is the no-effect control and ±100 the full control effect.

Consider `CN1[C@@H]2CC[C@H]1CC(OC(=O)C(CO)c1ccccc1)C2` (stereo partly drawn), for which the Potency entry in [1], in assay [2], in [3], in assay [4], in [5] and in assay [6] was “inactive” in each case. Moreover, the Potency result in assay [7] is “inactive”.

For the molecule `Oc1c(Br)cc(Br)c2cccnc12`, the Potency in assay [1] was 55.2 µM (active); in [8], 18.8 µM (active). In addition, the Potency result in assay [2], in assay [3], in assay [5] and in [6] was “inactive” throughout. Further, in assay [9] (setting [11]), the activity change, positive = activation is -61.3% [at 42.5 µM].

Turning to `CC(C)N=C(N)/N=C(\N)Nc1ccc(Cl)cc1`, the Potency entry in assay [1], in assay [3], in assay [5] and in assay [6] was “inactive” in each case. The activity change, positive = activation in assay [9] (setting [11]) was -24.8% [at 42.5 µM]. Also, in assay [4], the Potency was 26.8 µM (active).

For `CC1=C(/C=C/C(C)=C/C=C/C(C)=C\C=O)C(C)(C)CCC1`, the result in assay [10] was inactive. The Potency in assay [2] is 107 µM (active); in assay [4], 46.4 µM (active). Moreover, the Potency entry in [3], in assay [5] and in [6] was “inactive” each time.

As for `O[C@@H](c1cc(C(F)(F)F)nc2c(C(F)(F)F)cccc12)[C@H]1CCCCN1`, the molecule was called inactive in assay [10]. The activity change, positive = activation in assay [9] (setting [11]) is -63.8% [at 42.5 µM]. In addition, the Potency was 16.9 µM (active) in assay [3], 13.4 µM (active) in [6] and 23.9 µM (active) in assay [7]. For the same molecule, the Potency result in assay [5] is “inactive”.

For the molecule `CCCCCCCCCCOCC(O)CN` (stereo not drawn), in assay [10], the call was inactive. The Potency in assay [2] was 55.2 µM (active); in assay [3], 15.1 µM (active); in assay [4], 23.9 µM (active); in assay [6], 15.1 µM (active); in assay [7], 26.8 µM (active). For the same molecule, the activity change, positive = activation in assay [9] (setting [11]) was -64% [at 42.5 µM]. In assay [5], the Potency entry was “inactive”.

On to `CCCN(CCc1cccs1)[C@H]1CCc2c(O)cccc2C1`, for which the Potency entry in assay [1], in [3], in assay [5] and in [6] was “inactive” each time. Besides, the activity change, positive = activation in [9] (setting [11]) is -19.8% [at 42.5 µM]. For the same molecule, the results for the Potency in [4] and in assay [7] were 19 µM (active) and 23.9 µM (active), respectively.

In the case of `CCCCCCCCCCCC(=O)N(CC)CC`, the Potency result in [1], in assay [3], in [4], in [5], in assay [6] and in [7] was “inactive” throughout.

On to `C=CC(=O)OCCC#N`, for which the outcome in assay [10] was inactive. Besides, the Potency entry in assay [8], in assay [3], in assay [5] and in assay [6] was “inactive” each time. Also, the activity change, positive = activation in assay [9] (setting [11]) was 47% (active).

Regarding `CC1CCCNC1` (stereo not drawn), the Potency entry in assay [1], in [3], in assay [4], in assay [5] and in [6] was “inactive” throughout.

For the molecule `CCN(CC)CCSC(=O)C(c1ccccc1)c1ccccc1`, the molecule was classed as inactive in assay [10]. In addition, the Potency result in assay [3], in assay [4], in [5] and in [6] was “inactive” each time.

Consider `O=C1Nc2ccc(Cl)cc2[C@@](C#CC2CC2)(C(F)(F)F)O1`, for which the Potency entry in [1], in assay [5] and in assay [6] was “inactive” in each case.

Take `Oc1ccc(-c2ccc(O)cc2)cc1`: the molecule was called inactive in assay [10]. Moreover, in assay [9] (setting [11]), the activity change, positive = activation is -24.2%. Besides, the Potency result in assay [3], in assay [5], in assay [6] and in assay [7] was “inactive” in each case.

As to `C=CC(C)(CCC=C(C)C)OC(=O)/C=C/c1ccccc1` (stereo not drawn), the molecule was called inactive in assay [10]. Moreover, the Potency result in [2], in assay [3], in assay [4] and in [6] was “inactive” in each case. For the same molecule, the Potency in assay [5] and in [7] was 38.9 µM (active) each time.

With `CCOC(=O)N1CCC(=C2c3ccc(Cl)cc3CCc3cccnc32)CC1`, the Potency in [2] is 61.9 µM (active); in assay [8], 30.6 µM (active) and 26.6 µM (active); in assay [4], 15.5 µM (active) and 16.9 µM (active); in [7], 43.6 µM (active). In addition, the activity change, positive = activation in assay [9] (at 42.5 µM (top of the series)) was -46%; in assay [9] (at 92.4 µM (top of the series)), -60.8%. In [5], the Potency entry was “inactive”.

As for `CCCCCCC(C)OC(=O)COc1nc(F)c(Cl)c(N)c1Cl` (stereo not drawn), in [10], the call was inactive. The activity change, positive = activation in assay [9] (setting [11]) is -16.7%. For the same molecule, the Potency entry in assay [3], in assay [4], in assay [5], in [6] and in [7] was “inactive” each time.

As for `O=C1OC(=O)c2cccc3cccc1c23`, in assay [10], the call was inactive. For the same molecule, the Potency result in assay [8], in [3], in [4], in assay [5], in assay [6] and in assay [7] was “inactive” each time. Moreover, in assay [9] (setting [11]), the activity change, positive = activation is -2.65%.

`Oc1cc2ccccc2cc1O`: the molecule was classed as inactive in assay [10]. Besides, the Potency result in assay [3], in assay [5] and in assay [6] was “inactive” in each case.

On to `CCCCNc1c(C(=O)OCC)c(C)nc2c1cnn2CC`, for which the Potency result in assay [1], in assay [3], in assay [5], in [6] and in [7] was “inactive” each time. Besides, the Potency in assay [4] is 21.3 µM (active).

In the case of `Cc1occc1SSc1ccoc1C`, the molecule was classed as inactive in assay [10]. Moreover, the Potency entry in assay [2], in assay [4], in assay [5] and in assay [6] was “inactive” throughout. The Potency in [7] is 54.9 µM (active).

On to `CCCSS/C(CCO)=C(\C)N(C=O)Cc1cnc(C)nc1N`, for which, in [10], the call was inactive. Besides, the Potency entry in assay [5] and in assay [7] was “inactive” in each case.

For the molecule `CSc1ccc2c(c1)N(CCC1CCCCN1C)c1ccccc1S2` (stereo not drawn), the Potency is 50.3 µM (active) and 55.2 µM (active) in [2]; 27.2 µM (active) in [8]; 48.8 µM (active) and 23.9 µM (active) in assay [3]; 15.4 µM (active) in [4]; 30.8 µM (active) in assay [6]; 30.8 µM (active) in assay [7]. Moreover, the activity change, positive = activation in assay [9] (at 42.5 µM (top of the series)) was -67.5%; in [9] (at 92.4 µM (top of the series)), -73.9%. Further, the Potency entry in assay [5] was “inactive”.

For `O=C1NCCN1CCN1CCC(c2cn(-c3ccc(F)cc3)c3ccc(Cl)cc23)CC1`, in assay [10], the outcome was inactive. Besides, the Potency is 13.3 µM (active) in assay [8], 23.9 µM (active) in assay [3], 21.3 µM (active) in [4] and 26.8 µM (active) in [6]. For the same molecule, the activity change, positive = activation in assay [9] (setting [11]) was -56.2% [at 42.5 µM]. For the same molecule, the Potency entry in assay [5] was “inactive”.

For `CC(C(O)c1ccccc1)N(C)CCOC(c1ccccc1)c1ccccc1` (stereo not drawn), in [10], the result was inactive. The Potency in [8] was 23.7 µM (active); in assay [4], 23.9 µM (active); in assay [7] it was 26.8 µM (active). Further, the activity change, positive = activation in assay [9] (setting [11]) was -45.6% [at 42.5 µM]. Besides, in assay [5], the Potency result is “inactive”.

These data come from PubChem BioAssay (Tox21).
